Unmarked numbers belong to inactive results. How the calls were made is not given here.
Molecular target: Pantothenate synthetase (Mycobacterium tuberculosis (strain ATCC 25618 / H37Rv)) (UniProt P9WIL5)
Assay: Coupled enzyme confirmation of inhibitors against recombinant Mtb PanC (AID 375);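 further: 0% = full reaction with vehicle and 100% = no enzyme background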
Conditions: coupled enzyme assay; at 10 µM, active compounds read high

Sequence of Pantothenate synthetase (Mycobacterium tuberculosis (strain ATCC 25618 / H37Rv)) (P9WIL5 whole entry, looked up): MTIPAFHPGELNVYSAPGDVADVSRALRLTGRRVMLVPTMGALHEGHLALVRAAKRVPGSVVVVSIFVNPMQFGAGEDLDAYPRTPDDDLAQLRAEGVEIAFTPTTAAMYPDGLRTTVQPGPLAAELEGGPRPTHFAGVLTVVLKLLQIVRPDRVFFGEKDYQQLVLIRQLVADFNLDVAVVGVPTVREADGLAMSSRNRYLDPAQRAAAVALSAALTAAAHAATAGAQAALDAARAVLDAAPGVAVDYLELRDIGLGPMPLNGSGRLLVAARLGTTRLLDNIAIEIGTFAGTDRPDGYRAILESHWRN

`CCC(C(=O)Nc1ncccn1)(C(F)(F)F)C(F)(F)F` and `CCOC(=O)C(NC(=O)c1ccccc1)(Nc1cc(C)on1)C(F)(F)F` (centres undefined) are the same in inhibition: 0% for the first, 0% for the second.

Going from `OC(CCN1CCCC1)(c1ccccc1)C1CCCCC1` (centres undefined) to `CCS(=O)(=O)N1CCCC(C(=O)NCc2ccccc2Cl)C1` (centres undefined), the inhibition rises from 1% to 2%.

Compared with `COc1cc(CC(=O)Nc2ncc(C)s2)cc(OC)c1OC`, `COc1ccc(C(=O)Nc2nncs2)c(OC)c1` is higher in inhibition: 0% for the first, 3% for the second.

Compared with `Cc1ccc(S(=O)(=O)C2(C(=O)NC3CCCC3)CC2)cc1`, `CCN(CC)S(=O)(=O)c1ccc(F)cc1` is lower in inhibition: 9% for the first, 0% for the second.

First: Cc1cc(C(=O)CSc2nc3ccccc3[nH]2)c(C)n1C
Second: C=CCn1c(C)cc(C(=O)CSc2nc3ccccc3c(=O)[nH]2)c1C
The inhibition of the first is higher: 12% for the first, 0% for the second.

Going from `CCOc1cc(C(=O)NCc2nnc(SCC(=O)OC)n2C)cc(OCC)c1OCC` to `COCCn1c(SCC(=O)Nc2cccc(OC)c2)nnc1-c1ccccc1`, the inhibition rises from 2% to 4%.

First: CC1NC2(C(=O)N(Cc3ccccc3)c3ccccc32)C2C(=O)N(c3ccccc3)C(=O)C12 (centres undefined)
Second: CN(Cc1ccccc1)Cc1nc2c([nH]1)c(=O)[nH]c(=O)n2C
The inhibition of the first is lower: 0% for the first, 7% for the second.

`O=C(CCn1cccc1)N1CCc2ccccc21` and `CCOC(=O)N1CCN(C(=O)C(NS(=O)(=O)c2cccc3nsnc23)c2ccccc2)CC1` (centres undefined) are the same in inhibition: 0% for the first, 0% for the second.

First: CCOC(=O)c1ccc(NC(=O)CCc2nc(-c3cccc(C)c3)no2)cc1
Second: CCOC(=O)c1ccc(NC2OC(=O)c3ccccc32)cc1 (centres undefined)
The inhibition of the first is lower: 2% for the first, 4% for the second.

`COc1ccc(-n2c(SCC(=O)Nc3ccc(C(=O)O)cc3)nnc2-c2cccs2)cc1` and `COc1ccc(NC(=O)CC2Oc3ccccc3NC2=O)cc1` (centres undefined) are the same in inhibition: 0% for the first, 0% for the second.

Compared with `COc1ccc(-c2ccc(-c3noc(-c4ccccc4)n3)c(OC)n2)cc1`, `COc1ccc(-c2nsc(SCC(=O)Nc3cc(C)on3)n2)cc1` is lower in inhibition: 3% for the first, 0% for the second.

Going from `O=C(O)C1CSC2c3ccccc3C(=O)N12` (centres undefined) to `CCOC(=O)c1ccccc1NC(=O)c1cc2sccc2n1C`, the inhibition rises from 0% to 2%.

Going from `O=C1CC(c2ccco2)=Nc2ccccc2N1` to `Cc1ccc(-c2oc3ccccc3c(=O)c2O)cc1`, the inhibition falls from 6% to 0%.

Compared with `C[C@@H]1C[C@H]2[C@@H]3C[C@H](F)C4=CC(=O)C=C[C@]4(C)[C@@]3(F)[C@@H](O)C[C@]2(C)[C@@]1(O)C(=O)COC(=O)C(C)(C)C`, `CC1(C)Cc2cccc(OCC(=O)O)c2O1` is higher in inhibition: 0% for the first, 5% for the second.

Going from `COc1cccc(NC(=O)N(CCCN2CCOCC2)C(C)c2cc3cccc(OC)c3o2)c1` (centres undefined) to `CCCCN(Cc1cc2cc(OC)ccc2[nH]c1=O)C(=O)c1ccccn1`, the inhibition rises from 0% to 1%.

Going from `c1cc2c(cc1Nc1nc(-c3ccc4c(c3)OCO4)cs1)OCCO2` to `Cc1ccc(O)c(-c2cc3ccccc3[nH]2)c1`, the inhibition falls from 4% to 0%.

Going from `Cc1noc(C)c1C(=O)OCC(=O)Nc1ccccc1C(=O)NC(C)c1ccccc1` (centres undefined) to `Cc1ccc(C(C)C)c(OCCn2c(=O)oc3ccccc32)c1`, the inhibition falls from 14% to 0%.

First: Cc1cccc(-n2ncc3c(NCc4cccs4)ncnc32)c1
Second: COc1ccc(-n2ncc3c(N4CCC(C)CC4)ncnc32)cc1
The inhibition of the first is lower: 0% for the first, 1% for the second.

`Cc1cc(Nc2ccccc2F)n2ncnc2n1` and `CC(C)CCn1c(N)c(S(=O)(=O)c2cccs2)c2nc3ccccc3nc21` are the same in inhibition: 0% for the first, 0% for the second.

`COc1ccc(C(c2nnnn2C2CCCC2)N2CCN(C3CCCC3)CC2)cc1OC` (centres undefined) gave an inhibition of 4%.

— PubChem BioAssay
